Most compounds without a hit are left out; they make up all but 4% or so of the library.
PAX8 reporter = inhibitors of PAX8-driven TPO luciferase reporter, primary screen, RMG-I cells, single concentration. 360,000 compounds, 1.2% hits. AID 652154, 2013. SteadyGlo, 24 h. inhibition, % at 12.6 µM;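 active = mean replicate inhibition at least 60% with every replicate also reaching 60%; inconclusive = only one of the two criteria is met; inactive = mean below 60% and not all replicates reaching 60%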;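 note: luciferase light reporting Pax8 driven TPO promoter activity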
MITF TRPM1 inh = inhibitors of MITF-dependent TRPM1 promoter reporter, primary screen, cell-based, SK-MEL-5, single point, luciferase; 330,000 compounds, 0.83% hits; SK-MEL-5 TRPM1 promoter luciferase, 24 h; AID 488899, 2010; inhibition, % at 12.5 µM;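 active = mean inhibition across replicates of 60% or more, whatever share of single replicates reaches that level; inconclusive = some that reach 60%, reason not given; inactive = mean inhibition across replicates below 60%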
Wnt act = Wnt/beta-catenin pathway activators, primary screen, cell-based, plate reader, single point; Wnt/beta-catenin reporter cell assay, activator; activation, % at 9.35 µM; 300,000 compounds, 1.2% hits; AID 743398, 2014; in the data active = activation above about 30%, passing the limit was not always enough; inconclusive = no clear call, values can overlap the other calls
EWS-Fli inh = EWS/Fli-driven NR0B1 reporter inhibitors, primary screen, A673 cells, NR0B1 luciferase, luminescence, MLPCN library; viability-normalised; inhibition, % at 12.6 µM; 350,000 compounds, 0.67% hits;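 active = mean inhibition of at least 50% after viability correction, with every replicate also passing that limit; inconclusive = mean reaches 50% but only one of two replicates passes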;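 note: firefly luciferase signal divided by Alamar Blue viability fluorescence both relative to DMSO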
esBAF inh = Bmi1 luciferase reporter increase in mESCs, primary screen, esBAF inhibitor project, mouse ES cells, Bmi1 luciferase knock-in, single point; 24 h; 100% = twice the neutral-well signal; reporter increase, % at 12.5 µM; 350,000 compounds, 2% hits; in the data active = activation above about 40%; inconclusive = no clear call, values can overlap the other calls;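 note: a rise in the Bmi1 reporter signal indicates esBAF inhibition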
MITF act = activators of MITF-driven TRPM1 promoter reporter, primary screen, cell-based, SK-MEL-5, luciferase, single point; SK-MEL-5 TRPM1-promoter luciferase, 24 h; % of positive control, neutral wells = 0; activation, % at 12.5 µM; 300,000 compounds, 0.75% hits;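 active = mean activation of at least 80% with every replicate also reaching 80%; inconclusive = mean reaches 80% but some replicate falls short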
A number is an active result.

Results for COc1ccc2c(c1)/C(=C\c1cccc(/C=C3/C(=O)Nc4ccc(OC)cc43)n1)C(=O)N2 ?
PAX8 reporter: inactive; MITF TRPM1 inh: 98.3; Wnt act: inactive; EWS-Fli inh: 66.6; MITF act: inactive

What do the screens show for `O=C(C[C@H]1C[C@H]2c3cc(NC(=O)Cc4ccncc4)ccc3O[C@H]2[C@@H](CO)O1)NCc1ccncc1`?
PAX8 reporter: inactive; EWS-Fli inh: inactive; esBAF inh: inactive

How did Cc1ccc(C(=O)C(C(=O)/C=C/c2ccccc2)=C2SCCCS2)cc1 do in these assays?
MITF TRPM1 inh: 86; esBAF inh: inactive; MITF act: inactive

How did O=C(NCC[C@H]1CC[C@@H](NC(=O)C2CC2)[C@@H](CO)O1)c1cnccn1 do in these assays?
PAX8 reporter: inactive; EWS-Fli inh: inactive; esBAF inh: inactive

Results for COc1ccc(COc2cc(-c3cccc(OC)c3)nc3ccc(NC(=O)c4cccnc4)cc23)cc1 ?
PAX8 reporter: 65; MITF TRPM1 inh: inactive; Wnt act: inactive; EWS-Fli inh: inactive; esBAF inh: inactive; MITF act: inactive

Results for CCc1ccc(Nc2n[n+](-c3ccccc3)c(-c3ccc(N(CC)CC)cc3)s2)cc1 ?
PAX8 reporter: 82; MITF TRPM1 inh: 68; Wnt act: inactive; EWS-Fli inh: inactive; esBAF inh: inactive; MITF act: inactive

Results for O=C(Nc1cccnc1)c1cc(-c2cc(Cl)ccc2O)n[nH]1 ?
PAX8 reporter: inactive; MITF TRPM1 inh: inactive; Wnt act: 37.9; EWS-Fli inh: inactive; MITF act: inconclusive

What do the screens show for `O=C(N/N=C/c1cccc(F)c1)c1ccc(Cl)cc1`?
PAX8 reporter: inactive; MITF TRPM1 inh: inactive; Wnt act: inactive; EWS-Fli inh: inactive; esBAF inh: 69; MITF act: 96

How did CC(C)=CCNc1ncnc2c1c(C#N)cn2C1OC(CO)C(O)C1O (stereo unspecified) do in these assays?
PAX8 reporter: 87; MITF TRPM1 inh: inactive; Wnt act: inactive; EWS-Fli inh: inactive; MITF act: inactive

How did O=C(C[C@H]1C[C@@H]2c3cc(NC(=O)NC4CCCCC4)ccc3O[C@@H]2[C@@H](CO)O1)NC1CCCC1 do in these assays?
PAX8 reporter: inactive; EWS-Fli inh: inactive

What do the screens show for `Cc1noc(C)c1-c1ccc(C(=O)Nc2cccc(C(F)(F)F)c2)c2occc12`?
PAX8 reporter: inactive; Wnt act: inactive; EWS-Fli inh: inactive; esBAF inh: 52.9

Results for Cc1ccc2nc(N3C(=O)CNC3=S)sc2c1 ?
PAX8 reporter: inactive; MITF TRPM1 inh: inactive; Wnt act: inactive; EWS-Fli inh: inactive

Results for CC(CC(=O)Nc1ccc2c(c1)OCCO2)c1ccccc1 (stereo unspecified) ?
PAX8 reporter: inactive; MITF TRPM1 inh: inactive; Wnt act: 56; esBAF inh: 55

What do the screens show for `CCSc1nnc(NC(=O)c2cccnc2)s1`?
MITF TRPM1 inh: inactive; MITF act: inactive

How did CCCNC(=O)N(C)C[C@@H]1Oc2ncc(C3=CCCC3)cc2C(=O)N([C@@H](C)CO)C[C@H]1C do in these assays?
PAX8 reporter: inactive; EWS-Fli inh: inactive; esBAF inh: inactive

What do the screens show for `COc1ccc(N=C2SC(CC(=O)Nc3ccccc3F)C(=O)N2Cc2ccco2)cc1` (stereo unspecified)?
PAX8 reporter: inactive; MITF TRPM1 inh: inactive; MITF act: inactive

What do the screens show for `Cc1ccc2nc(N(CCCN(C)C)C(=O)c3ccc(S(=O)(=O)N4CCc5ccccc5C4)cc3)sc2c1`?
PAX8 reporter: inactive; MITF TRPM1 inh: 76.0; Wnt act: inactive; esBAF inh: inactive; MITF act: inactive

What do the screens show for `N#C[C@H]1[C@@H](c2ccccc2C2=CCCCC2)[C@@H](CO)N1C(=O)Cc1ccncc1`?
EWS-Fli inh: inactive

Results for COc1ccc(CN(C)C[C@@H]2Oc3c(NC(=O)C4CCCCC4)cccc3C(=O)N([C@H](C)CO)C[C@H]2C)cc1 ?
PAX8 reporter: 64; EWS-Fli inh: inactive; esBAF inh: inactive

Results for Oc1ccc(C[C@@H](CN2CCCC2CN2C(=S)NC[C@@H]2Cc2ccccc2)N2C[C@H](Cc3ccccc3)N(CC3CCCCC3)C2=S)cc1 (stereo partly specified) ?
PAX8 reporter: inactive; Wnt act: inactive; EWS-Fli inh: inactive

What do the screens show for `COc1ccc(CCNc2ncccc2C#N)cc1OC`?
PAX8 reporter: inactive; MITF TRPM1 inh: inactive; Wnt act: inactive; EWS-Fli inh: inactive; esBAF inh: 54; MITF act: inactive

How did Clc1ccccc1Nc1nc2ccccc2o1 do in these assays?
PAX8 reporter: inactive; MITF TRPM1 inh: inactive; Wnt act: 60; EWS-Fli inh: inactive; esBAF inh: inactive; MITF act: inactive

Results for O=[N+]([O-])c1ccc(S(=O)(=O)CC(CN2CCCCC2)N2CCCCC2)cc1 (stereo unspecified) ?
PAX8 reporter: inactive; MITF TRPM1 inh: 81.4; Wnt act: inactive; EWS-Fli inh: inactive; MITF act: inactive

Results for COc1cccc2c1C(=O)c1ccc3ccccc3c1C2=O ?
MITF TRPM1 inh: inactive; esBAF inh: 46.7; MITF act: inactive

What do the screens show for `COc1ccc(/C=C/C(=O)Nc2cccnc2Cl)cc1`?
PAX8 reporter: inactive; MITF TRPM1 inh: inactive; Wnt act: 43; EWS-Fli inh: inactive; esBAF inh: inconclusive; MITF act: 97

How did C=CC(C)N1C(=O)S/C(=C\c2ccc(N3CCOCC3)cc2C)C1=O (stereo unspecified) do in these assays?
PAX8 reporter: inactive; MITF TRPM1 inh: inactive; Wnt act: inactive; EWS-Fli inh: inactive; MITF act: inactive

How did Cc1noc(C)c1S(=O)(=O)Nc1cccc2c1O[C@H](CN(C)S(C)(=O)=O)[C@H](C)CN([C@H](C)CO)C2=O do in these assays?
EWS-Fli inh: inactive; esBAF inh: inactive

How did COc1cc(/C=C2/C(=N)N3N=C(CC(=O)N4CCOCC4)SC3=NC2=O)ccc1OCc1ccccc1F do in these assays?
MITF TRPM1 inh: inactive; esBAF inh: inactive; MITF act: inactive

How did O=C(c1cc(-c2cccc(O)c2)on1)N1CCCC1 do in these assays?
PAX8 reporter: inactive; MITF TRPM1 inh: inactive; Wnt act: inactive; EWS-Fli inh: inactive; esBAF inh: inactive; MITF act: inactive

Results for C/C(=N\NC(=O)COc1ccc(C(C)(C)C)cc1)c1ccc(-n2ccnc2)cc1 ?
PAX8 reporter: inactive; MITF TRPM1 inh: inactive; esBAF inh: 47.5; MITF act: inactive

How did CC(Sc1ccsc1[N+](=O)[O-])C(=O)NCc1ccccc1 (stereo unspecified) do in these assays?
PAX8 reporter: inactive; Wnt act: 54; EWS-Fli inh: inactive

Results for O=C(N/N=C/c1ccccc1)c1n[nH]c2c1CCCC2 ?
PAX8 reporter: inactive; MITF TRPM1 inh: inactive; Wnt act: inactive; EWS-Fli inh: inactive; esBAF inh: inactive; MITF act: inactive

High-throughput results as filed in PubChem.
